Measles CPE = protection of cells from measles virus; Measles virus-infected cells, CPE protection, absorbance; protection (pct of control), % at 4 µM; 140,000 compounds, 1.5% hits; AID 841; in the data active = protection mostly above about 24%, no sharp cut-off; inactive = mostly below about 26%
CYP2C9 inhib = inhibitors of human CYP2C9 | P11712 | CYP2C9 Supersomes, luciferin-H conversion, luminescence | inhibition, % at 5 µM | 96,000 compounds, 20% hits;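 active = blocking of liver enzyme CYP2C9 beyond about 50% at 5 µM, limit read from the data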
Target sequence (P11712 whole entry, looked up): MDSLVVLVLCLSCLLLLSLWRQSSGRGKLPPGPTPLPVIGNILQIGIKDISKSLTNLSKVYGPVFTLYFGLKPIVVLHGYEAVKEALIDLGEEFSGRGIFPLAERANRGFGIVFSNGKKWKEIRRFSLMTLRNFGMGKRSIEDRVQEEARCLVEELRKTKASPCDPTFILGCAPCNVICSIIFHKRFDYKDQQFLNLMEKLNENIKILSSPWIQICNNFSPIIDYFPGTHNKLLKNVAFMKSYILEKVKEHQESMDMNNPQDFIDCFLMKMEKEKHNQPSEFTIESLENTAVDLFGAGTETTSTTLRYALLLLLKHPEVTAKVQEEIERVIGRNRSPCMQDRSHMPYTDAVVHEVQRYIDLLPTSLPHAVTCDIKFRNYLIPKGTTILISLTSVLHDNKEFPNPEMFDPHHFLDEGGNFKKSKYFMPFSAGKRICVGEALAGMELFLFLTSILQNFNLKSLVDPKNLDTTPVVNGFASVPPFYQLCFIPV
CYP2C9 act = CYP2C9 (human) activation; P11712; recombinant CYP2C9, luciferin-H conversion, luminescence; hits give high values; factor 1 = untreated enzyme, 0 = blocked; activation factor at 5 µM; 96,000 compounds, 1.4% hits; AID 1024;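 active = activation factor of 2 or more for CYP2C9 at a 5 µM dose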;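 note: 0 = sulfaphenazole-blocked wells and 1 = vehicle-only wells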
CYP2C19 inhib = human CYP2C19 inhibition; CYP2C19 Supersomes, luciferin-H EGE luminescence, 30 min; 96,000 compounds, 21% hits; AID 778; P33261; inhibition, % at 5 µM;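 active = CYP2C19 inhibition above a set limit at 5 µM in the primary screen, cut at about 50% in these data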;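 note: plate controls were negative control wells for no effect and 2.5 mM tranylcypromine positive control for full effect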
CYP2C19 activ = activators of human cytochrome P450 2C19. 96,000 tested, under 10 active. AID 1025. activation factor at 5 µM. recombinant CYP2C19, luciferin-H EGE luminescence; hits give high values; 0 = fully inhibited enzyme, 1 = untreated enzyme. P33261;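 active = activation factor of at least 2 at 5 µM in the primary screen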;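 note: 0 = wells with 2.5 mM tranylcypromine and 1 = vehicle-only wells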
The depositor's hits bear a star; . = not tested or not shown. Compounds with a hit are over-represented: about 22% of the library has one in this group of screens.

SMILES	Measles CPE	CYP2C9 inhib	CYP2C9 act	CYP2C19 inhib	CYP2C19 activ
COc1cccc(Oc2cncnc2-c2ccc(OC)cc2O)c1	.	99.1*	0	98.3*	0
O=C(COc1ccccc1Cl)NC(=S)Nc1cccc(NC(=O)c2ccccc2Cl)c1	5.8	66.9*	0.3	25.5	0.7
COc1cccc(-c2nc(CS(=O)(=O)CC(=O)N3CCc4ccccc4C3)c(C)o2)c1	7.8	45.2	0.5	0.8	1
CN(C)c1ccc(/C=N/NC(=O)Cn2nnc3ccccc32)cc1	3.8	.	.	.	.
CCN(CC)c1ccc(-n2c(C)cc(C=O)c2C)cc1	9.8	31.4	0.7	82.6*	0.2
COC(=O)c1ccc(OC)c(CSc2nnc(COc3ccccc3)o2)c1	12.5	38.5	0.6	38.3	0.6
Cc1ccc(C(=O)NCCn2cc(SCC(=O)Nc3nnc(C)s3)c3ccccc32)cc1	7.2	79.5*	0.2	60.0*	0.4
O=C1COc2ccccc2N1Cc1ccccc1Cl	30.7	21.8	0.8	80.0*	0.2
Nc1ccc(Oc2ccc([N+](=O)[O-])cc2[N+](=O)[O-])cc1	7.1	1.0	1	25.5	0.7
O=C(CSc1nnc(Cc2cccs2)n1Cc1ccco1)Nc1ccc(Cl)cc1Cl	14.2	61.9*	0.4	49.9	0.5
O=C(Nc1cccc(C(=O)N2CCOCC2)c1)c1cncc(Br)c1	38.1*	-17.0	1.2	-11.9	1.1
O=S(=O)(NCCOc1ccc(F)cc1)c1ccc2c(c1)OCCO2	2.4	-144.5	2.4*	91.4*	0.1
Cc1ccccc1-c1nc(CN2CCC(C(=O)N3CCC(C(N)=O)CC3)CC2)c(C)o1	10.4	-1.5	1	-7.9	1.1
Cc1ccc(C)c(S(=O)(=O)Nc2ccc3sc(C)nc3c2)c1	15.2	.	.	.	.
Cc1ccc(C(=O)N2CCc3ccccc32)o1	1.0	.	.	.	.
Cc1nc(CC(=O)Nc2nc(-c3ccccc3)cs2)cs1	3.6	32.9	0.7	51.7*	0.5
Cc1ccc2nsnc2c1S(=O)(=O)N1CCCC1	11.0	-33.0	1.3	37.4	0.6
CCC(Oc1ccccc1)C(=O)Nc1cc(C)on1 (stereo unspecified)	15.6	46.2	0.5	36.3	0.6
O=C1C(=O)c2c(C(=O)c3ccccc3)coc2-c2ccccc21	3.8	94.7*	0.1	82.5*	0.2
CC1=CC(C2CC(=O)N(c3ccccc3C)C2=O)CC2C(=O)N(c3ccccc3C)C(=O)C12 (stereo unspecified)	10.2	.	.	.	.
Cc1cccc(C(=O)N/N=C/c2ccc(OC3CSC3)cc2)c1	7.8	1.2	1	-6.4	1.1
Cc1ccccc1NC(=O)c1c(C)nc(SCC(=O)OCc2ccccc2)c(C#N)c1-c1ccc(F)cc1	14.1	.	.	.	.
N/C(COc1cccc(Cl)c1)=N\NS(=O)(=O)c1ccccc1	17.7	3.7	1	30.8	0.7
COc1ccc(CC(=O)N2CCN(c3ccc(C4=NNC(=O)CC4C)cc3)CC2)cc1 (stereo unspecified)	1.8	6.1	0.9	6.4	0.9
CCn1cnc2cc(NCc3ccc(OC)cc3)ccc21	6.1	7.1	0.9	73.2*	0.3
SMILES	Measles CPE	CYP2C9 inhib	CYP2C9 act	CYP2C19 inhib	CYP2C19 activ
COc1ccc(NC(=O)CCCCn2c(=O)[nH]c3ccccc3c2=O)cc1	10.1	66.5*	0.3	35.1	0.6
C=CCc1cccc2cc(C(=O)O)c(=O)oc12	1.1	-7.5	1.1	-3.3	1
COC(=O)c1ccc(OC(=O)c2cccnc2)cc1	7.2	.	.	.	.
Cc1snc(S(=O)(=O)/C(C#N)=N\Nc2ccccc2)c1C#N	3.0	92.1*	0.1	30.3	0.7
BrCCOCCOc1ccc2ccccc2c1	16.5	.	.	.	.
Cc1ccccc1C(O)c1ccccn1 (stereo unspecified)	4.0	6.3	0.9	17.1	0.8
O=C(Nc1nnc(COc2ccc(Cl)cc2)s1)C1CCCO1 (stereo unspecified)	5.6	11.3	0.9	13.9	0.9
CCC(C)NC(=O)CSc1nc2ccccc2c(=O)n1CCCC(=O)NCC1CCCO1 (stereo unspecified)	8.6	42.8	0.6	8.0	0.9
COC(=O)CCC(=O)NNC(=O)c1cccc(Br)c1	7.3	.	.	.	.
COc1ccc(CN(C)C(=O)COC(=O)c2ccc3c(c2)OCO3)cc1OC	2.6	61.0*	0.4	32.1	0.7
CC(C)C(NS(=O)(=O)c1cccc2nsnc12)C(=O)N1CCc2ccccc2C1 (stereo unspecified)	9.8	41.0	0.6	24.4	0.8
COc1ccc(/C=N/NC(=O)C2(O)c3ccccc3-c3ccccc32)cc1	20.7	.	.	.	.
CC1(C)NC(=O)N(CC(O)COc2ccc(-c3ccccc3)cc2)C1=O (stereo unspecified)	2.1	12.7	0.9	44.5	0.6
CS(=O)(=O)N(CC(=O)Nc1ccc2c(c1)OCO2)c1ccc(Cl)cc1	13.8	89.9*	0.1	88.4*	0.1
CCC1(C)N=c2c(c(=O)n(C)c(=O)n2C)=NO1 (stereo unspecified)	13.7	-11.6	1.1	-14.1	1.1
COc1ccc(O[C@H]2C=C[C@@H](c3ccccc3)O[C@@H]2COC(=O)CC/C(C)=N/O[C@H](C)c2cn([C@@H]3COC[C@H]3O)nn2)cc1	9.1	.	.	.	.
O=C(COC(=O)c1ccc(Sc2ccccc2)c([N+](=O)[O-])c1)NC1CCCc2ccccc21 (stereo unspecified)	4.6	88.1*	0.1	-11.8	1.1
O=C(c1cccc(C(=O)N2CCN(c3ccccc3F)CC2)n1)N1CCN(c2ccccc2F)CC1	5.9	85.8*	0.1	90.4*	0.1
CCN1C(=O)c2cccc3c(NC(=O)c4ccccc4)ccc1c23	24.3	.	.	.	.
COc1ccc(/C=N/NS(=O)(=O)c2ccc(C)cc2)cc1OC(=O)c1ccc(C)cc1	7.8	88.1*	0.1	4.4	1
OC(CN1c2ccccc2Sc2ccccc21)Cn1nnc2ccccc21 (stereo unspecified)	4.3	99.5*	0	99.6*	0
Cc1ccc(NCCC(=O)c2ccc(Cl)cc2)cc1C	9.2	4.8	1	59.3*	0.4
O=C(Nc1ccc(Cl)c(Cl)c1)Nc1ccccc1NS(=O)(=O)c1cccs1	5.5	.	.	.	.
O=C(c1ccc2c(c1)OCCCO2)c1cccs1	16.7	59.6*	0.4	74.4*	0.3
O=S1(=O)CCC(NC(=S)NCCNC(=S)NC2CCS(=O)(=O)C2)C1 (stereo unspecified)	27.6*	.	.	.	.
Cc1ccc(-c2nc(SCC(=O)NCC3CCCO3)c(-c3ccc(C)cc3)[nH]2)cc1 (stereo unspecified)	19.8	.	.	.	.
COc1ccccc1NC(=O)C1=C(C)Nc2nc(-c3cccs3)nn2C1c1cccc(O)c1 (stereo unspecified)	12.8	69.5*	0.3	32.8	0.7
CCCCNc1ncnc2c1cnn2-c1ccccc1	6.7	99.1*	0	88.8*	0.1
COc1ccc(Cl)cc1N/C(N)=N/c1nc(CSc2ccc(C)cc2)cc(=O)[nH]1	9.8	76.3*	0.2	52.1*	0.5
Cc1ccn2c(C(=O)N/N=C\c3cccs3)c(C)nc2c1	16.8	51.6*	0.5	46.7	0.5
